The values below come from PubChem BioAssay.

The nature of assay [1]: stimulators of nuclear beta-catenin in C2C12, primary screen, imaging, WNT3A-conditioned medium, mouse C2C12, NPC library (AID 1117326; in the data active means nuclear beta-catenin stimulation mostly above about 4.2%, no sharp cut-off; inactive means mostly below about 10%). The settings on record: stronger effect = higher value.
Assay [2] can be described thus: stimulators of insulin release from INS-1E, primary screen, cell-based, 5 mM glucose, NPC library (AID 1117329;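 active means compound raises insulin release from rat beta cells at 5 mM glucose, no numeric limit stated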). The settings on record: rat INS-1E insulin secretion, at 10 µM, stronger effect = higher value.
Assay [3] can be described thus: growth inhibition of GSK3B-pretreated HCT116 cells – cell-based, CellTiter-Glo, 0.2 to 20 µM (AID 1117336;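 active means compounds lowering colon cancer cell viability after pretreatment blocking the GSK3B kinase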). The following applies: HCT116 viability after GSK3B inhibitor, at 20 µM, stronger effect = higher value. (ATP-based viability assays read luminescence as a measure of living cells.)
Assay [4] can be described thus: inhibition of endothelial tube formation, primary screen, imaging, VEGF stimulated, CD31 staining, tube area, NPC library (AID 1117340;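 active means compound that reduces growth-factor-driven endothelial tube area in a mixed cell culture, no cutoff stated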). The following applies: VEGF-stimulated ADSC/ECFC co-culture, at 10 µM, stronger effect = higher value.
A short description of assay [5]: glucagon-like peptide 1 release enhancers, primary assay, NCI-H716 cell line, NPC library (AID 1117341;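 active means compound raises GLP1 secretion from the human gut endocrine cells, with no numeric limit stated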). The settings on record: NCI-H716 cells, at 10 µM, stronger effect = higher value.
Assay [6] can be described thus: HCT116 colon cancer cell growth inhibition, primary screen, CellTiter-Glo luminescence, NPC library (AID 1117342;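 active means compounds that lower survival of HCT116 colon cancer cells in the luminescence readout, no numeric limit stated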). The settings on record: at 20 µM (top of the series).
Assay [7] can be described thus: CellTiter-Glo luminescent readout of SW480 viability loss, NPC library primary (AID 1117343;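 active means compounds that lower viability of the colon cancer cells in the luminescence readout, with no numeric limit stated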). The settings on record: CellTiter-Glo luminescence; at 20 µM (top of the series).
Assay [8] in a line: decreased DLD-1 cellular survival, CellTiter-Glo luminescent readout, NPC compound collection, primary HTS (AID 1117346;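 active means compounds that lower survival of DLD-1 colon cancer cells in the luminescence readout, no cutoff given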). The settings on record: DLD-1 viability, CellTiter-Glo luminescence; at 20 µM (top of the series).
Assay [9] addresses 6-phosphogluconate dehydrogenase, decarboxylating (Homo sapiens) (UniProt P52209). The assay is described as follows: 6PGD enzyme inhibitors, primary screen, biochemical, human, recombinant enzyme, NADPH absorbance (AID 1159550;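 active means at least 20% inhibition of 6-phosphogluconate dehydrogenase activity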). The following applies: recombinant 6PGD, NADPH absorbance 341 nm; at 10 µM; stronger effect = higher value.
Assay [10] in a line: differential killing of epithelial or mesenchymal cells, primary screen, imaging, PC-3E GFP, TEM4-18 mCherry, co-culture (AID 1345086;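 active means compounds killing one labelled cell type while sparing the other, by normalised counts and ratio limits, not self-fluorescent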;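 on all read-outs here: cells exposed to compound for 72 h before imaging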;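 on red/green cell ratio (normalised): normalised mesenchymal count divided by normalised epithelial count so high means epithelial killing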). The following applies: imaging cell counts, at 1 µM; for red/green cell ratio (normalised): actives lie on both sides, counts scaled to control wells, 1 = unselective.
Assay [11] is described as follows: survival rescue of mitochondrial mutant cells in low glucose, primary screen, MELAS cybrids, Rieske KO mouse fibroblasts, CellTiter-Glo (AID 1508586;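 active means mean z-score across replicates of 1.96 or higher in either the MELAS or the Rieske mutant cell line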;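 further: z relative to plate mean and SD of compound and empty wells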).
The target of assay [12] is NAD(+) hydrolase SARM1 (Homo sapiens) (UniProt Q6SZW1). Description: SARM1 TIR NADase inhibitors, cell lysate, NAD-Glo luminescence (AID 1508614;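 active means compound whose remaining NAD level is above about 45 nM, limit read from the data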). The settings on record: SAM-TIR HEK293T lysate NADase, at 1 µM, stronger effect = higher value.
Sequence of NAD(+) hydrolase SARM1 (Homo sapiens) (Q6SZW1 whole entry, looked up, the tested form may be a part): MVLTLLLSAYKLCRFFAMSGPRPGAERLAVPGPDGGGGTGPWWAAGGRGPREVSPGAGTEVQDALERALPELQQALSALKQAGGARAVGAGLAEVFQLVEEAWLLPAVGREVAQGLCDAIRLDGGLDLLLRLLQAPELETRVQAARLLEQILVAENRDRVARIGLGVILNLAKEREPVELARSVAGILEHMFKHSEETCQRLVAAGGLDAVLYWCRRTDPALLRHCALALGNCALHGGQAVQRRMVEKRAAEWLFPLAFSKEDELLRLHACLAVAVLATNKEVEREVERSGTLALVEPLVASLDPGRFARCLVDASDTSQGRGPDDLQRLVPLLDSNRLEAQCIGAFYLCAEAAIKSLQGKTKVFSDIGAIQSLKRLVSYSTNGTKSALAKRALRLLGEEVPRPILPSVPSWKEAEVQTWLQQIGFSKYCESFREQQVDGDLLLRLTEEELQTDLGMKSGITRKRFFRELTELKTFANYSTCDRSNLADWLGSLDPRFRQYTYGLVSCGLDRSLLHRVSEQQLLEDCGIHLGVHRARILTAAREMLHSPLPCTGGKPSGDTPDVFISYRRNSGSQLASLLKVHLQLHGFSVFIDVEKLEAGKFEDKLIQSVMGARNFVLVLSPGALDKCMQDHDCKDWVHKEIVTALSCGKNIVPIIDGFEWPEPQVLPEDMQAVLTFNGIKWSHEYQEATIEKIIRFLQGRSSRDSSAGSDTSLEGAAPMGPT
For assay [13], the target named is Mitogen-activated protein kinase 7 (Homo sapiens) (UniProt Q13164). The assay is described as follows: ERK5 transactivation activators in reporter cells, primary screen, cell-based, HTS (AID 1508626;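 active means luciferase signal above three times the same-plate solvent-only control wells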;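 further: luciferase driven by Gal4-ERK5 fusion binding five Gal4 sites before minimal TATA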). The following applies: HeLa Gal4-ERK5 transactivation, 18 h, at 5 µM, stronger effect = higher value.
Sequence of Mitogen-activated protein kinase 7 (Homo sapiens) (Q13164 whole entry, looked up, the tested form may be a part): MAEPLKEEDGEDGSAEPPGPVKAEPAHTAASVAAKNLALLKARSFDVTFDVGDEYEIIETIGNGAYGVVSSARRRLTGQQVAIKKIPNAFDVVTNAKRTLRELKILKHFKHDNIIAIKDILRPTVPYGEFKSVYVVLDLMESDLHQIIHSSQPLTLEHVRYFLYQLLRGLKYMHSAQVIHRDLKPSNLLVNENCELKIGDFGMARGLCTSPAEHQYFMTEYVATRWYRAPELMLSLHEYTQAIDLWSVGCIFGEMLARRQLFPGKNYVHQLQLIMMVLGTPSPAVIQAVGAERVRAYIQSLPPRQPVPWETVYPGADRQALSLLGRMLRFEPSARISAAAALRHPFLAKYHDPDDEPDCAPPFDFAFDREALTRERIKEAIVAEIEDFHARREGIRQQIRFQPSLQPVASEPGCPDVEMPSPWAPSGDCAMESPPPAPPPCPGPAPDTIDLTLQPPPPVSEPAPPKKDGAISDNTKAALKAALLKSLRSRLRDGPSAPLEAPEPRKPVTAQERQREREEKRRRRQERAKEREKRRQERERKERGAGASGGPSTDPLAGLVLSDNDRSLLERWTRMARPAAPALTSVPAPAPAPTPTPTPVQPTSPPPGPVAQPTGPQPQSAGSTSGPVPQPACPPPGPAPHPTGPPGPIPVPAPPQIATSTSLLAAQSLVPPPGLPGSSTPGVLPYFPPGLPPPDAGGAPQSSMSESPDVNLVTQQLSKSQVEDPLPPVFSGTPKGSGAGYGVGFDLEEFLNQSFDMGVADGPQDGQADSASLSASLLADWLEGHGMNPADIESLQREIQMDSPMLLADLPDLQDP
The subject of another assay is F380Y. Description: modulators of BK channel variants, profiling panel, selectivity assay, cell-based, U2OS BacMam, thallium flux, beta subunits (AID 1259406).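 Further: initial slope of Thallos dye fluorescence rise after thallium is added; log ratio against the mean of 0.3% DMSO vehicle wells on the same plate.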 The settings on record: at 30 µM.
For another assay, the system named is F380Y/beta2Delta. The description is as above. The settings on record: at 30 µM.
Assay [14] concerns the target Calcium-activated potassium channel subunit alpha-1 (Homo sapiens) + Leucine-rich repeat-containing protein 26 (Homo sapiens) (UniProt Q12791+Q2I0M4). The description is as above. The settings on record: F380Y/Slo1WT/gamma1, at 30 µM.
Another assay concerns R275C. The assay is described as above. The settings on record: at 30 µM.
For a further assay, the system named is R275C/beta1. The assay is described as above. The following applies: at 30 µM.
The subject of the next assay is R275C/beta2Delta. The assay is described as above. The following applies: at 30 µM.
Assay [15] is described as follows: sensitizers of A549 cells to miR-34 induction, primary screen, imaging, A549 dox-inducible miR-34, nuclei and caspase counts (AID 1347080;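 active means compounds whose cell count with miR-34 switched on is under 0.7 times the count with it off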). The following applies: A549 miR-34 inducible, Hoechst nuclei count, 48 h.
[16] abbreviates: measured here: epithelial PC-3E GFP cell survival.
Setting [17] is: measured here: mesenchymal TEM4-18 mCherry cell survival.
Where [18] appears, read: MELAS cybrid survival, CellTiter-Glo 48 h, stronger effect = higher value.
[19] abbreviates: Rieske KO mouse fibroblast survival, CellTiter-Glo 72 h.

Several values for one entry are separate records, joined by “and”; a condition that tells them apart may be missing. Equal values may be shown once. Activity calls are given as the source filed them.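 How the source made its calls, unless noted: active means thallium flux through the channel raised or lowered by more than 3 SD from vehicle-only wells, actives on both sides; inactive means the rest.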

Sequence of Calcium-activated potassium channel subunit alpha-1 (Homo sapiens) + Leucine-rich repeat-containing protein 26 (Homo sapiens) (Q2I0M4 whole entry, looked up, one chain of several): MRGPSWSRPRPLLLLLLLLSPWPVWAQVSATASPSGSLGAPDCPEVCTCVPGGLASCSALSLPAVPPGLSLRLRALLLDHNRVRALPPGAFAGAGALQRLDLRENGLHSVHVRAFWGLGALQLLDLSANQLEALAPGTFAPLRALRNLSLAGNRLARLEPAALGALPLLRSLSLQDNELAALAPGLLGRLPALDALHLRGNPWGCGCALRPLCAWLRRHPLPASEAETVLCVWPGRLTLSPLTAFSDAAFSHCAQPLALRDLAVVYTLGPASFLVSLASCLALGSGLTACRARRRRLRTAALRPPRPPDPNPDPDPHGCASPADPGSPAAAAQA
Sequence of 6-phosphogluconate dehydrogenase, decarboxylating (Homo sapiens) (P52209 whole entry, looked up): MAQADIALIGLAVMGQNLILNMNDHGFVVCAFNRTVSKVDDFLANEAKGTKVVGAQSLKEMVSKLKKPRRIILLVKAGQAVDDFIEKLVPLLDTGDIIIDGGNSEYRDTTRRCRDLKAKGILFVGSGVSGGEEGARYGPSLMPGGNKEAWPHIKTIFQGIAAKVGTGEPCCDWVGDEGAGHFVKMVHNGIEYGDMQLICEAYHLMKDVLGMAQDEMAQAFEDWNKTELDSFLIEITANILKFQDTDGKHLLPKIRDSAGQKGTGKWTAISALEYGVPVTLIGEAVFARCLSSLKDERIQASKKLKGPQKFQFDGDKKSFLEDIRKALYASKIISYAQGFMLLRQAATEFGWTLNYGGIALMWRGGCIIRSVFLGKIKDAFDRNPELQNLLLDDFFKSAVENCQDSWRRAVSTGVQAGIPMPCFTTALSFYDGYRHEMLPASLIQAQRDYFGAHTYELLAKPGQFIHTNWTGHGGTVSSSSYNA

Regarding `Nc1nc(N)c2nc(-c3ccccc3)c(N)nc2n1`, the nuclear beta-catenin stimulation in assay [1] (at 10 µM) is 17.3% (inactive); in [1] (stimulation, at 2 µM), 4.7%. The insulin secretion stimulation in [2] is -0.7% (inactive). Also, in assay [3], the viability decrease was 91.2% (active). The tube area decrease in assay [4] was 10.4% (inactive). For the same compound, the GLP1 secretion stimulation in [5] was 2.6% (inactive). The inhibition of viability in [6] was 83% (active). For the same compound, the viability decrease (inhibition) in assay [7] is 75.8% (active); in [8] it was 0.75% (inactive). Moreover, in [9], the inhibition is 13.3% (inactive). In addition, the red/green cell ratio (normalised) in assay [10] is 1.25 (inactive). Besides, the normalised cell number was 1 in assay [10] (setting [16]) and 1.25 in assay [10] (setting [17]). In addition, the z-score was -0.205 (inactive) and 1.1 (inactive) in assay [11] (setting [18]); -0.161 and 0.254 in assay [11] (setting [19]). Moreover, the remaining NAD in assay [12] is 10 nM (inactive). For the same compound, in assay [13], the luciferase signal was 48 AU (inactive). Moreover, the log fold change Tl+ flux with F380Y was 0.00573 (inactive); with F380Y/beta2Delta, 0.0397 (inactive); in assay [14], 0.00721 (inactive); in the assay with R275C, -0.00764 (inactive); in the assay with R275C/beta1, -0.0258 (inactive); in the assay with R275C/beta2Delta it was -0.000652 (inactive).

With `CC(C)[N+](C)(CCOC(=O)C1c2ccccc2Oc2ccccc21)C(C)C`, the nuclear beta-catenin stimulation in assay [1] (at 10 µM) is 1.3% (inactive); in assay [1] (stimulation, at 2 µM), 3.3%. Moreover, the insulin secretion stimulation in assay [2] was 0.2% (inactive). Moreover, the viability decrease in assay [3] is -14.9% (inactive). In [4], the tube area decrease is 9.2% (inactive). For the same compound, the GLP1 secretion stimulation in assay [5] was 0.4% (inactive). Further, the inhibition of viability in assay [6] is 6.7% (inactive). Further, the viability decrease (inhibition) in assay [7] is -1.5% (inactive); in [8], -16.9% (inactive). Moreover, the inhibition in assay [9] is 6.27% (inactive). Besides, the red/green cell ratio (normalised) in assay [10] is 1.27 (inactive). Also, the normalised cell number in assay [10] (setting [16]) worked out at 1.02; in assay [10] (setting [17]) it was 1.3. In addition, the values for the z-score in assay [11] (setting [18]) and in [11] (setting [19]) were 0.349 (inactive) and 0.213, respectively. The remaining NAD in [12] was 10 nM (inactive). Further, the luciferase signal in assay [13] was 48 AU (inactive). The log fold change Tl+ flux with F380Y was 0.0202 (inactive); with F380Y/beta2Delta, 0.0277 (inactive); in [14], -0.0355 (inactive); in the assay with R275C it was 0.0289 (inactive); in the assay on R275C/beta1, 0.0122 (inactive); in the assay on R275C/beta2Delta, -0.014 (inactive).

For the compound `CCN(CC)CCOC(=O)c1ccc(N)cc1`, the nuclear beta-catenin stimulation in assay [1] (at 10 µM) was 0.6% (inactive); in assay [1] (stimulation, at 2 µM) it was -0.3%. In addition, the insulin secretion stimulation in [2] is 0.1% (inactive). Moreover, the viability decrease in [3] is 2.8% (inactive). In addition, the tube area decrease in assay [4] was 7% (inactive). For the same compound, the GLP1 secretion stimulation in [5] was -0.7% (inactive). The inhibition of viability in assay [6] is 4.2% (inactive). For the same compound, the viability decrease (inhibition) in assay [7] is 56.5% (active); in assay [8], 1.05% (inactive). Further, in assay [9], the inhibition is 2.32% (inactive). Moreover, in [10], the red/green cell ratio (normalised) was 1.08 (inactive). Also, the normalised cell number in assay [10] (setting [16]) stood at 0.95; in [10] (setting [17]), 1.03. Further, the z-score was -0.214 (inactive) and -0.849 (inactive) in assay [11] (setting [18]); -0.241 and -0.347 in assay [11] (setting [19]). Moreover, the remaining NAD in assay [12] was 10 nM (inactive). In assay [13], the luciferase signal was 92 AU (inactive). For the same compound, the log fold change Tl+ flux in the assay with F380Y is -0.0653 (inactive); in the assay with F380Y/beta2Delta, 0.0223 (inactive); in [14], 0.0123 (inactive); in the assay with R275C, -0.00878 (inactive); with R275C/beta1 it was -0.0214 (inactive); in the assay with R275C/beta2Delta it was 0.0278 (inactive).

`NCC(=O)CCC(=O)O`: the nuclear beta-catenin stimulation in assay [1] (at 10 µM) was 0.4% (inactive); in assay [1] (stimulation, at 2 µM), -0.9%. In assay [2], the insulin secretion stimulation was 1.9% (inactive). Also, in [3], the viability decrease was 26.6% (inactive). Besides, in [4], the tube area decrease was -10.4% (inactive). In assay [5], the GLP1 secretion stimulation was -1.4% (inactive). Further, in assay [6], the inhibition of viability is 18.9% (inactive). In addition, the viability decrease (inhibition) in assay [7] was 19.8% (inactive); in assay [8], 1% (inactive). For the same compound, in assay [9], the inhibition is -28.8% (inactive). For the same compound, the red/green cell ratio (normalised) in assay [10] was 1.08 (inactive). The normalised cell number in assay [10] (setting [16]) is 1.3; in assay [10] (setting [17]) it was 1.4. In addition, the fold change in assay [15] (stronger effect = lower value, cell number ratio, induced over uninduced) was 0.951 (inactive) and 0.95 (inactive) and 0.866 (inactive); in assay [15] (measured here: relative caspase fold change +Dox/-Dox), 1.44 and 0.654 and 2.02. The cell count in assay [15] (measured here: total cells with miR-34 induction, stronger effect = lower value) was 9310 and 7910 and 11200; in assay [15] (measured here: total cells without miR-34 induction) it was 9780 and 8320 and 12900. Moreover, the figures for the z-score in assay [11] (setting [18]) and in assay [11] (setting [19]) were -0.348 (inactive) and 0.0439, respectively. Besides, the remaining NAD in assay [12] was 10 nM (inactive). In addition, the luciferase signal in [13] was 84 AU (inactive). For the same compound, the log fold change Tl+ flux with F380Y is -0.035 (inactive); in the assay with F380Y/beta2Delta, -0.0239 (inactive); in assay [14] it was 0.011 (inactive); in the assay with R275C, -0.000596 (inactive); in the assay with R275C/beta1, -0.0231 (inactive); in the assay with R275C/beta2Delta it was -0.0499 (inactive).

The term inhibition denotes the relative decrease from the control value, in per cent.
